The text below walks through data of PubChem BioAssay (Tox21).

Results filed as inconclusive are left out. A number with no mark means an inactive call. Activity calls are given as the source filed them. Calls follow the shape of the dose curve; as a rule, active = well fitted activation curve with a large enough effect in the repeat runs; inconclusive = weak or mixed curves; inactive = no such curve, though single readings can be large or run the other way.
% is scaled to controls: 0 for no effect and ±100 for the full control effect; potency is read from the fitted curve at half-maximal effect.

The nature of this assay: qHTS assay for small molecules that induce genotoxicity in human embryonic kidney cells expressing luciferase-tagged ATAD5 (AID 651632). Also: nearly all actives have a fitted effect of over 15% in size. The note with it: HEK293T ATAD5-luciferase induction, 16 h; series mostly up to 83.3 µM; activation: at the top concentration. An excerpt: U.S. Tox21 Program National Center for Advancing Translational Sciences [NCATS] NIH Chemical Genomics Center [NCGC] U.S. Environmental Protection Agency [EPA] National Institutes of Environmental Health Sciences [NIEHS] National Toxicology Program [NTP] U.S. Food and Drug Administration [FDA] Tox21 Assay Overview: As cancer cells divide rapidly and during every cell division they need to duplicate their genome by DNA replication. The failure to do so results in the cancer cell death. Based on this concept, many chemotherapeutic agents were developed but have limitations such as low efficacy and severe side effects etc. A new cell based assay was developed to find the compounds that effectively block DNA replication either by directly damaging DNA or by inhibiting other cellular mechanisms. Enhanced Level of Genome Instability Gene 1 (ELG1; human ATAD5) protein levels increase in response to various types of DNA damage. Using a luciferase reporter-gene tagged with ATAD5, a cell-based assay [developed by Kyungjae Myung, NHGRI, NIH] was used to measure the induction of ATAD5 in human embryonic kidney cells (HEK293T). So, increase in luciferase activity can be used to identify the compounds that cause genetic stress.
Tox21 Assay Protocol Summary: For genotoxicity screening, 2,000 cells in 5 uL/well were dispensed into white, solid-bottom 1536-well plates using a Multidrop Combi (Thermo Scientific) dispenser. Following transfer of 23 nL compound or DMSO vehicle by a pin tool, the plates were incubated 16 hr at 37C and 5% CO2. 5 ul Amplite (AAT Bioquest, Inc.) was then added to each plate and following 30 min incubation at room temperature, luciferase activity was quantified on a ViewLux CCD-based plate reader.
Background: qHTS replaces the single test concentration by a dilution series.
`C1COC1`: the “activation” value is 0.37%.

`Cc1cccc(N(C)C(=S)Oc2ccc3c(c2)CCC3)c1`: the “activation” value was -3.46%.

Regarding `O=C(O)CCC(=O)C(=O)O`, the Potency entry is “inactive”.

Take `CCOC(=O)/C=C/C(=O)OCC`: the “activation” value was 0.925%.

For `CCc1ccccc1`, the “activation” value is 0.297% [at 95.3 µM].

In the case of `C/C=C/C=C/C=O`, the “activation” value is 4.35%.

As to `O=C1C(=O)c2ccccc2C(O)=C1C1CCC(c2ccc(Cl)cc2)CC1` (stereo not given), the “activation” value was -4.39% [at 39.1 µM].

On to `CC(=O)OCC(=O)NCCCOc1cccc(CN2CCCCC2)c1`, for which the Potency entry is “inactive”.

In the case of `CC(O)c1ccccc1` (stereo not given), the “activation” value is 1.84% [at 95.3 µM].

`CCCCN1CCCC1C(=O)Nc1c(C)cc(C)cc1C` (stereo not given): the “activation” value is -4.68%.

On to `Cc1c(C)c2c(c(C)c1OC(=O)CCC(=O)OCCO)CC[C@@](C)(CCC[C@H](C)CCC[C@H](C)CCCC(C)C)O2`, for which the “activation” value is -6.24%.

As for `CN1CC(=O)N2[C@H](c3ccc4c(c3)OCO4)c3[nH]c4ccccc4c3C[C@@H]2C1=O`, the “activation” value is 3.23%.

For `O=C1c2ccccc2C(=O)C1(O)O`, the “activation” value was 3.83% [at 95.3 µM].

For `C[C@@H](CN(C)C)CN1c2ccccc2Sc2ccccc21`, the “activation” value is -6.59% [at 39.1 µM].

In the case of `CN1CCCN=C1COC(=O)C(O)(c1ccccc1)C1CCCCC1` (stereo not given), the “activation” value was -2.31%.

For the compound `CC(=O)Oc1ccc([N+](=O)[O-])cc1CCl`, the “activation” value was -2.16%.

Take `C[C@@H](O[C@H]1OCCN(Cc2n[nH]c(=O)[nH]2)[C@H]1c1ccc(F)cc1)c1cc(C(F)(F)F)cc(C(F)(F)F)c1`: the “activation” value is -8.98%.

Regarding `C=C(C)CCCC(C)CCO` (stereo not given), the “activation” value was 0.615%.

Consider `O=C(O)c1cccc(-c2noc(-c3ccccc3F)n2)c1`, for which the Potency is 23.7 nM (active).

As for `C=Cc1ccc(S(=O)(=O)O)cc1`, the “activation” value is 0.807%.

Turning to `Nc1nnc(-c2ccc([N+](=O)[O-])o2)o1`, the “activation” value is -7.42%.

For the compound `CCOC(=O)OC(C)OC(=O)[C@@H]1N2C(=O)[C@@H](NC(=O)[C@H](N)c3ccccc3)[C@H]2SC1(C)C` (stereo not given in full), the “activation” value is -2.11% [at 39.1 µM].

Regarding `CC(CCC(=O)O)C(=O)O` (stereo not given), the “activation” value is -0.664%.

On to `Cc1ccc(OC(=O)c2ccccc2O)cc1`, for which the “activation” value was 1.44%.

Turning to `CCC(=O)C1CC(C(C)C)CC=C1C` (stereo not given), the “activation” value was -1.12%.

Turning to `Cc1ccccc1N=C(N)Nc1ccccc1C`, the “activation” value was -2%.

Regarding `CC(=O)N/N=C/c1ccc([N+](=O)[O-])o1`, the “activation” value was -7.19%.

Turning to `Cc1ccccc1S`, the “activation” value is -2.2%.

As to `O=C=Nc1cccc(C(F)(F)F)c1`, the “activation” value was -9.78%.

Take `Cc1ccc(CO)cc1`: the “activation” value was -2.49% [at 95.3 µM].

Regarding `CC[N+](CC)(CCNC(=O)C(=O)NCC[N+](CC)(CC)Cc1ccccc1Cl)Cc1ccccc1Cl`, the “activation” value was -3.24%.

Regarding `O=C(Nc1cccc2c(=O)cc(-c3nn[nH]n3)oc12)c1ccc(OCCCCc2ccccc2)cc1`, the “activation” value is 2.86%.

As for `CC(=O)OCCN(CCOC(C)=O)c1ccc(N=Nc2ccc([N+](=O)[O-])cc2C#N)cc1`, the “activation” value is -4.57%.

Turning to `CC=C(Cl)Cl`, the “activation” value was 1.21%.

`CCCCCCCCCCCCCCN(CCO)CCO`: the “activation” value is -14.8%.

On to `OCCOCC#CCOCCO`, for which the “activation” value is 2.53%.

Turning to `NC(=O)c1ccncc1`, the “activation” value was -0.73% [at 95.3 µM].

For the compound `C=C(C)C(=O)OCCCCCCCCCCCCC`, the “activation” value was 3.08%.

On to `CCCCCC[C@@H](O)C/C=C\CCCCCCCC(=O)OCC(O)CO` (stereo not given in full), for which the “activation” value is 3.04%.

In the case of `C/C=C(/C(=C/C)c1ccc(O)cc1)c1ccc(O)cc1`, the “activation” value is -0.591% [at 39.1 µM].
